TEAD-YAP block: TEAD-YAP interaction inhibition; AID 1259422; 640,000 tested, 1.4% active; inhibition, % at 9.12 µM; HEK-TIYL cells, TEAD-Gal4/YAP UAS-luciferase luminescence; in the data active = inhibition above about 32%;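 note: 0% = median of test compound wells and 100% = reference inhibitor wells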
MITF primary: blocks human microphthalmia-associated transcription factor; AlphaScreen MITF homodimerization, bead proximity signal; AID 1259374; 650,000 tested, 0.91% active; inhibition, % at 2.6 µM; in the data active = inhibition above about 50%;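 note: 0% = vehicle wells with protein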
GPR151 activ: activates the human receptor GPR151; Q8TDV0; PathHunter beta-arrestin GPR151 cells, luminescence; activation, % at 11.2 µM; 650,000 tested, 1% active; AID 1508602; in the data active = activation above about 4.9%;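 note: 0% = median of compound wells and 100% = cells with positive control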
Target sequence (Q8TDV0 whole entry, looked up): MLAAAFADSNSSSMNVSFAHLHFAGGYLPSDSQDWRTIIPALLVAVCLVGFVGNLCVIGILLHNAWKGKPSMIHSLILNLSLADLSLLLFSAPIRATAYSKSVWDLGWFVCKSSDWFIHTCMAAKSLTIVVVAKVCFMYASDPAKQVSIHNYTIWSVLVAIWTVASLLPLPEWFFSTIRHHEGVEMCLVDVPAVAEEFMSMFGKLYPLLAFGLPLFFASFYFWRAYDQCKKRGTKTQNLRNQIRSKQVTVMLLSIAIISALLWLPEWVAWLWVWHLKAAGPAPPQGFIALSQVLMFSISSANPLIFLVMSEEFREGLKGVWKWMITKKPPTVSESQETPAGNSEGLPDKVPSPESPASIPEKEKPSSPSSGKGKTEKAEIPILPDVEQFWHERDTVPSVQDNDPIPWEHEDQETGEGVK
FBW7 activator: activators of human E3 ligase FBW7. Q969H0. AlphaScreen FBW7–phospho-cyclin E peptide binding, activator screen. normalized activity (activation), % at 26.1 µM. 650,000 tested, 0.13% active. AID 1259310; in the data active = normalized activity above about 1.9%;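 note: purified mutant Fbw7 with reduced substrate affinity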
MITF confirm: confirmation of human MITF inhibitors; shares compounds with MITF primary; AlphaScreen MITF homodimerization, biotin/His-MITF beads; 4,700 tested, 16% active; inhibition, % at 2.6 µM;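 active = inhibition above a cutoff derived from the DMSO control wells, cut at about 28% in these data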;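 note: 0% = MITF dimer wells with DMSO only; inhibitors lower the bead chemiluminescence by keeping MITF from dimerizing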
AlphaScreen DR: optically interferes with AlphaScreen signal in dose response; shares compounds with MITF primary; AlphaScreen optical interference counterscreen, cell-free; IC50, µM; 480 tested, 6% active; AID 1259373; call rule not given here
AS interf ctr: AlphaScreen optical interference, counter-screen; inhibition, % at 2.6 µM; LysRS AlphaScreen counterscreen, signal interference, triplicate; 4,700 tested, 7.6% active; shares compounds with MITF primary;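 active = inhibition above a cutoff derived from the DMSO control wells, cut at about 30% in these data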
Active calls of the source: *; / = no result shown. Shown are actives, neighbours in structure and some others; about 3.5% of the full set was active somewhere.

SMILES	TEAD-YAP block	MITF primary	GPR151 activ	FBW7 activator	MITF confirm	AS interf ctr	others
C#CCN(C)C(=O)c1cnc2sc(C)cn2c1=O	-0.7	56.7*	0.1	-0.2	12.2	8.0
CC(=O)Nc1ccc(S(=O)(=O)NCC2CCC(C(=O)N3CCOCC3)CC2)cc1 (stereo not given)	-2.0	11.0	-1.1	0.0	/	/
Cc1c(NC(=S)NC(=O)/C=C/c2ccco2)cccc1C(=O)O	0.0	67.3*	1.5	-0.4	60.3*	22.7	AlphaScreen DR=>6.48
Cc1ccc(N2C(=O)CC(Sc3ccc(F)cc3)C2=O)cc1 (stereo not given)	10.1	-10.1	-0.2	0.0	/	/
Cc1ccc(/C=C2\N=C(c3ccc([N+](=O)[O-])cc3Cl)OC2=O)o1	3.5	-9.1	0.8	-0.1	/	/
Cc1ccc2nc(NS(=O)(=O)c3ccc(O)c(C(=O)O)c3)sc2c1	10.3	64.7*	-3.4	0.0	25.8	12.6
CN(C)c1ccc(NC(=O)CCCOc2ccccc2)cc1	-19.8	5.3	2.0	0.1	/	/
O=C(C1CCCN(Cc2ccco2)C1)N1CCCCCC1 (stereo not given)	1.8	54.1*	2.5	-0.2	4.6	-2.0
CC(C)N(CCNc1nc(Nc2ccccc2)nc2c1ncn2C1CCCCC1)C(C)C	6.7	2.7	2.4	-0.1	/	/
O=C(O)c1cc(S(=O)(=O)Nc2ccc3cn[nH]c3c2)ccc1O	19.5	75.8*	-1.0	-0.2	51.6*	20.9	AlphaScreen DR=>7
CN1CCN(Cc2c3ccccc3cc3ccccc23)CC1	2.4	75.5*	-1.0	0.0	20.1	23.5
COc1cccc(-c2nc(C3CCN(C(C)=O)CC3)n3ccc(Cl)cc23)c1	1.9	77.0*	-0.4	-0.3	7.1	12.8
CC(C)c1cc(C(=O)Nc2sc3c(c2C#N)CCCC3)no1	-42.2	-1.6	-0.9	0.1	/	/
CCC1=Nc2cc(C(=O)NC)ccc2Sc2ccccc21	2.8	-14.6	0.4	-0.2	/	/
Cc1noc(C)c1S(=O)(=O)Nc1nccnc1N1CCN(C(=O)C2CCCCC2)CC1	-0.4	-9.6	-0.8	-0.3	/	/
COc1ccc(OC)c(CN2CCN(Cc3cccc(Br)c3)CC2)c1	0.4	59.0*	-0.4	-0.2	17.7	17.5
CC1CCN(c2ccc([N+](=O)[O-])cc2S(=O)(=O)N2CCN(C)CC2)CC1	3.1	15.7	-1.3	0.1	/	/
CCOC(=O)CCCCC(=O)c1[nH]c(=O)n(C)c1C	0.5	105.8*	1.2	-2.2	94.9*	79.8*
O=C(NCc1cccnc1)C1CCCN(c2nnc(N3CCCC3=O)s2)C1 (stereo not given)	4.1	2.8	-0.2	-0.1	/	/
CSc1ccc(CN2CCN(Cc3cccc4ccccc34)CC2)cc1	-7.8	74.4*	0.6	-0.1	14.2	19.8
NC(=O)NCC(=O)OCC(=O)Nc1c(Cl)cc(S(N)(=O)=O)cc1Cl	12.2	-7.5	0.7	0.2	/	/
Clc1ccc(CN2CCN(C3CCCCC3)CC2)cc1	-9.4	66.9*	-0.4	-0.2	5.2	17.4
Cc1c(Cl)cccc1-c1ccc(/C=C(\C#N)C(N)=C(C#N)C#N)o1	-0.9	8.4	-0.1	0.0	/	/
O=C(CN1Cc2ccccc2OC(c2ccccc2F)C1)NCC1CCS(=O)(=O)C1 (stereo not given)	5.3	61.5*	-0.4	0.0	1.9	2.2
COc1ccc(C(=O)N2CCN(Cc3ccccc3F)CC2)cc1	-0.9	62.5*	-1.0	-0.4	-10.3	-4.5
SMILES	TEAD-YAP block	MITF primary	GPR151 activ	FBW7 activator	MITF confirm	AS interf ctr	others
Cc1ccc(C(C)C)cc1OCCNC(C)C	5.9	89.4*	-1.7	0.7	0.6	4.0
Cc1cc(Cl)n(-c2ccc([N+](=O)[O-])cc2)n1	6.6	4.5	-1.0	-0.2	/	/
CN(C)c1ccc(/C=C2\N=C(c3ccccc3F)N(c3ccc(Br)cc3)C2=O)cc1	-5.0	-0.5	-0.6	-0.1	/	/
c1ccc(-c2nc(NCCCn3ccnc3)cc(-c3cccnc3)n2)cc1	11.2	54.3*	-0.2	-0.6	34.3*	43.5*
COc1cc2c(cc1CN1CCN(C(=O)c3cc(OC)c(OC)c(OC)c3)CC1)OCO2	4.5	52.7*	-0.2	-0.3	11.6	9.4
COc1ccccc1CN1CCN(Cc2ccc3ccccc3c2)CC1	6.1	77.7*	0.2	-0.2	18.1	22.2
Cc1ccc(N2C(=O)c3cccc4c(Cl)ccc(c34)C2=O)cc1	1.8	-1.6	0.4	-0.1	/	/
CCc1ccc(CN2CCN(Cc3ccccc3[N+](=O)[O-])CC2)cc1	0.6	73.7*	0.7	-0.2	9.0	-0.4
N#CC1=C(N)Oc2n[nH]c(-c3ccccn3)c2C1c1ccc([N+](=O)[O-])s1 (stereo not given)	8.9	107.2*	-1.7	-0.6	117.1*	100.1*
COc1ccc(C(=O)CSc2ncn[nH]2)cc1C	-15.3	69.2*	-0.3	-0.1	7.1	15.3
O=C(CC(NCc1ccco1)C(=O)O)Nc1ccc(Oc2ccccc2)cc1 (stereo not given)	-1.6	5.6	1.1	-0.1	/	/
O=C(COc1ccc(C(F)(F)F)cc1[N+](=O)[O-])Nc1ccc(Cl)cc1	-14.1	-2.0	0.2	-0.1	/	/
O=[N+]([O-])c1ccc(N/N=C/c2ccco2)c(S(=O)(=O)N2CCOCC2)c1	-5.1	63.4*	0.1	0.2	33.4*	-0.9	AlphaScreen DR=>6.48
COc1ccc(C(=O)Nc2ccc(-c3ccc4nnc(C)n4n3)cc2)cc1OC	4.8	2.6	0.9	0.0	/	/
CCOC(=O)c1c(NC(C)=O)sc2c1CCC(Sc1ccccc1)/C2=N/O (stereo not given)	-10.0	2.2	1.3	-0.4	/	/
CC1CCCC(N2CCN(Cc3ccccc3F)CC2)C1 (stereo not given)	-3.8	62.9*	-1.4	-0.2	-7.1	-2.7
CCNc1nc(NCC)n2c(SCC(=O)Nc3ccc(C)cc3C)nnc2n1	11.7	-3.7	1.6	0.2	/	/
Cc1ccc(N2CCN(C(=O)Nc3ccccc3)CC2)nn1	-2.7	0.1	-0.9	0.1	/	/
Cc1ccc2occ(CN3CCC4(CC3)CC4C(=O)Nc3ccc(F)c(F)c3)c(=O)c2c1 (stereo not given)	-5.5	73.7*	0.2	-0.1	8.6	-2.9
O=C(CCn1c(=O)oc2ccccc21)Nc1nc2c(s1)CCCC2	-8.1	6.6	0.4	-0.4	/	/
Cc1ccc(NC(=O)CCC(=O)OCC(=O)c2ccc(Cl)c([N+](=O)[O-])c2)cc1C	14.8	6.7	-0.7	0.1	/	/
CC(=O)N(C1=C(N2CCOCC2)C(=O)c2ccccc2C1=O)c1cccc(Cl)c1	13.1	6.0	-3.0	-0.8	/	/
COc1cc(C(C)=O)ccc1OCCOCCN1CCN(Cc2ccccc2)CC1	5.8	86.6*	2.6	0.5	5.0	11.8
COc1cc(CN2CCN(Cc3ccc(Cl)cc3)CC2)cc(OC)c1	1.0	84.3*	-1.8	-0.1	0.3	-1.3
CC(=O)N1N=C(c2cnccn2)OC12CCC(C(C)(C)C)CC2 (stereo not given)	-5.8	2.5	0.3	-0.5	/	/
COc1cccc(CN2CCN(Cc3cccc4ccccc34)CC2)c1OC	-2.0	82.0*	-0.5	0.0	17.6	21.5
CCN1CCc2c(sc(NC(=O)C3CCCCC3)c2C(N)=O)C1	-4.3	-13.1	-0.9	-0.1	/	/

Source: PubChem BioAssay
